High-throughput results (PubChem BioAssay)
Hits are enriched below; roughly 1.7% of the tested compounds scored in any of these assays.
PTHR1 agonist = agonists of human PTHR1 parathyroid hormone receptor; AID 743266; 410,000 tested, 0.075% active; HEK293 GP2 PTHR1 cells, GloSensor cAMP luminescence, 1 h; Q03431; Potency, µM (highest dose often 115 µM), inactives show at the top dose activation, most hits filed as activators; note: nearly all actives have a fitted effect of over 55% in size
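HEK-293-derived GP2 cells expressing PTHR1 and a GloSensor cAMP reporter, 3,000/well, plated overnight, given luciferin plus IBMX (each 0.5 mM as added) for 1 h at 37 °C, then compound for 1 h at 37 °C. Luminescence was read after 15 min at room temperature.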
GLP1R inv ag = acts as inverse agonist at human GLP-1 receptor; P43220; HEK293 GLP-1R CRE-luciferase, luminescence, 24 h; GLP-1R form is constitutively active; Potency, µM (series often up to 38.3 µM), for inactives: at the top dose activity change, negative = inhibition, hits mostly inhibitors; 410,000 tested, 1.6% active; AID 624417; note: % is set by controls: 0 for no effect and ±100 for the full control effect; nearly all actives have a fitted effect of over 55% in size
Target sequence (P43220 whole entry, looked up): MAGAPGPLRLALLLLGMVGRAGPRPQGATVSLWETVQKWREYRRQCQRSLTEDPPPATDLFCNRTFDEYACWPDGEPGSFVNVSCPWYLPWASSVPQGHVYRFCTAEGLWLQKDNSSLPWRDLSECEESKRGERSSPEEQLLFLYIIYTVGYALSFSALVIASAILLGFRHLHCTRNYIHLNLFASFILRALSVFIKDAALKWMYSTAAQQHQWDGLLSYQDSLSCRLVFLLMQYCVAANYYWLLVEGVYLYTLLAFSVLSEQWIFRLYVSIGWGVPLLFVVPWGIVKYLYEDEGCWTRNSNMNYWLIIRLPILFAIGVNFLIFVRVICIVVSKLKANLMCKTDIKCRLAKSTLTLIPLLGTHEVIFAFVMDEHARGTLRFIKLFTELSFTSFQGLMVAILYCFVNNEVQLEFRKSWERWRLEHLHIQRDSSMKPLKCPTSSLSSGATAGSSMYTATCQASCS
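Readout was luciferase luminescence, measured 12 min after detection reagent at room temperature. Beforehand, GLP-1R reporter HEK293 cells had sat 12 h, then received compounds for 24 hr at 37 deg C.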
GLP1R ag = activates the human GLP-1 receptor; Potency, µM (titrated, usually from 45.6 µM), for inactives: at the top dose activation, usual class: activators; HEK293 GLP-1R CRE-luciferase, luminescence, 4-6 h; cells express a hypersensitive GLP-1R form; 380,000 tested, 0.007% active; note: % of control where 0% means no effect
GLP1R cytotox = cytotoxicity counter-screen for GLP-1 receptor inverse agonists; AID 624418; Potency, µM (titrated, usually from 38.3 µM), without a hit: at the top dose activity change, negative = inhibition, most hits filed as inhibitors; HEK293 cAMP-luciferase reporter cells, luminescence, 24 h; 410,000 tested, 0.13% active;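 note: loss of luciferase light is scored as toxicity; % is set by controls: 0 for no effect and ±100 for the full control effect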
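A 23 nL compound transfer followed 12 hours of cell culture at 37 deg C; exposure then lasted 24 hr. Luciferase assay detection reagent was dispensed and plates read for luminescence after a 12 min room-temperature wait.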
Numbers without * were called inactive; i = inactive; ? = inconclusive; nt = no result given; ! = a repeat was not active; [ ] = dose if it differs, or a comment. Calls come from the whole dose curve; as a rule, active = well fitted curve in the direction sought with a large enough effect; inconclusive = small, poorly fitted or top-dose-only effect, or another doubt; inactive = no such curve, though single readings can be large; an effect the other way counts as inactive or inconclusive. Potency is the fitted concentration of half-maximal effect.

SMILES	PTHR1 agonist	GLP1R inv ag	GLP1R ag	GLP1R cytotox
CC(C)Oc1ccc(CNC(=O)C2CCN(C(=O)N3CCOc4ccc(Cl)cc43)CC2)cc1	-38%	?	nt	-26%
COc1ccc2[nH]c3c4c(ccc3c2c1)C(=O)C=CC4=O	-8%	?	11%	7.9µM*
CCCCNC(=O)c1cccc(S(=O)(=O)N2CC3(C)CC2CC(C)(C)C3)c1 (centres undefined)	-20%	10µM*	9%	2%
O=c1c2ccccc2oc2ccc(C#CC3(O)CCCCC3)cc12	-28%	7.1µM*	-1%	-27%
COCCNC(=S)NN=C1CCCCC1	9%	-9%[7.66 µM]	-1%	-1%[7.66 µM]
CC1=C(C(=O)NC(C)CCc2ccccc2)C2(CCC(C)CC2)OC1=O (centres undefined)	-16%	8.9µM*	13%	8%
Cn1c2ccccc2c(=O)c2cc(C#CC3(O)CCCCC3)ccc21	-93%	1µM*	-5%	-1%
Cc1nc2c(c(C)nn2-c2ccccc2)c(C)c1CCC(=O)Nc1ccc(F)cc1	-18%	-6%	nt	1%
O=C(CS)Nc1ccccc1	nt	nt	7%	nt
CCN1CCN(C(=O)N[C@H](C(=O)N[C@@H]2C(=O)N3[C@@H](C(=O)O)C(C)(C)S[C@@H]23)c2ccccc2)C(=O)C1=O	nt	nt	-5%	nt
O=C(Oc1c(-c2ccccc2)oc2ccccc2c1=O)c1ccccc1	-15%	5µM*	-1%	72%
CCC(C)C1OC2(C=CC1C)CC1CC(C/C=C(\C)C(OC3CC(OC)C(OC4CC(OC)C(NC(C)=O)C(C)O4)C(C)O3)C(C)/C=C/C=C3\COC4C(O)C(C)=CC(C(=O)O1)C34O)O2 (centres undefined) (tested in a mixture with another compound)	nt	nt	1%	nt
COc1ccc(C2C(C#N)=C(N)N(Nc3ccccc3)C3=C2C(=O)CC(C)(C)C3)cc1C (centres undefined)	-72%[57.5 µM]	?	-12%	162%
CCOc1cc(CNCCSc2nnnn2C)cc(Br)c1OCc1ccccc1	-25%[57.5 µM]	5.6µM*	6%	-25%
O=C(/C=C/c1ccc([N+](=O)[O-])cc1)NCc1ccccn1	i	9%	7%	15%
CCc1ccc(Sc2cc(C(=O)NCc3cccc(OC)c3)c3ccccc3n2)cc1	-24%	10µM*	-7%	-7%
CSc1cccc(NS(=O)(=O)c2ccc(-c3coc(C)n3)cc2)c1	-32%	8.9µM*	0%	0%
Cc1ccc(CSc2nc3c(c(N(C)C)n2)CCCC3)cc1	-38%[57.5 µM]	11µM*	5%	-10%
COc1cccc(NC(=S)N2CCN(C/C=C/c3ccccc3)CC2)c1	i	5.6µM*	5%	-23%
CCCCN1CC(c2nc3ccccc3n2CCCCOc2ccc(C)c(C)c2)CC1=O (centres undefined)	-14%	?	nt	-21%
COc1cccc(CN(C)C(=O)CCN(c2ccccc2)S(=O)(=O)c2ccc(C)cc2)c1OC	-25%	8.9µM*	16%	-11%
Cc1c(Br)c([N+](=O)[O-])nn1C(C)C(=O)N1CCCc2ccccc21 (centres undefined)	-25%	10µM*	-4%	-22%
COc1ccc(NC(=O)C2(C)Cc3c(-c4cccc(NC(C)=O)c4)ccnc3O2)cn1 (centres undefined)	-51%	1.1µM*	24%	?
CCc1ccc(C(=O)Nc2ccc3nc(C)ccc3c2)cc1	-69%	?	24%	-22%
Cc1ccc(Nc2nc(C(N)=O)c(NC(=O)c3ccccc3Br)s2)cc1	i	?	nt	-3%
O=C(CCN1C(=O)NC2(CCCC2)C1=O)Nc1ccc(Sc2ccc(Br)cc2)cc1	-44%	11µM*	4%	-2%
CCCCCCC(=O)O[C@@H]1CC[C@H]2[C@@H]3CCc4cc(O)ccc4[C@H]3CC[C@]12C	nt	nt	1%	nt
Cn1nnnc1SCC1=C(C(=O)O)N2C(=O)[C@@H](NC(=O)[C@H](OC=O)c3ccccc3)[C@H]2SC1	nt	nt	-5%	nt
CCN(CC)CCCNC(=O)CCC(=O)NNc1nc2ccccc2c2nc(C)nn12	-14%	-7%	-6%	7.9µM*!
O=C(c1ccco1)N1CCN(S(=O)(=O)c2ccc(C3CCCCC3)cc2)CC1	-21%	19%	-1%	-3%
